Hits are enriched below; roughly 2.3% of the tested compounds scored in any of these assays.
MCL1 BIM primary: MCL1-BIM-BH3 interaction inhibition (human) | Q07820 | GST-MCL1 / FITC-Bim-BH3 fluorescence polarization | inhibition, % at 10.9 µM | 320,000 compounds, 0.68% hits;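 active = inhibition above the mean inhibition of all tested compounds plus 3 SD, set per campaign, cut at about 40% in these data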;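 also: higher means more loss of mP so more displacement of Bim peptide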
Target sequence (Q07820 whole entry, looked up): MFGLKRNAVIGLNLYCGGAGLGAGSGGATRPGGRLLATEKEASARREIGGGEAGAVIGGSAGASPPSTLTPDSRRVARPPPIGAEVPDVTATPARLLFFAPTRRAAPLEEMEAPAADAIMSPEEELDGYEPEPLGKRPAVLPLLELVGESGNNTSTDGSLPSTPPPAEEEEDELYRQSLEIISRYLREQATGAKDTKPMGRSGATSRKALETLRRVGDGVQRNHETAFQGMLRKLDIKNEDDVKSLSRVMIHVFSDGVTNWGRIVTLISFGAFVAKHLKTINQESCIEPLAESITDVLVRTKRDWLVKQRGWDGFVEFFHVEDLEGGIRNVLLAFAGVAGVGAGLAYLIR
Mcl1-Noxa inh: disrupts binding of human Mcl-1 to Noxa peptide. TR-FRET Mcl-1/Noxa peptide binding, 2 h. inhibition, % at 21.7 µM. 220,000 compounds, 1.5% hits;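 active = compounds that cut the protein-peptide binding signal by more than 50% relative to plate controls in a single-dose test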;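 also: His-tagged Mcl-1 with rhodamine Noxa BH3 peptide and terbium anti-His antibody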
GLD-1 TGE inh: GLD-1-TGE RNA interaction inhibition (C. elegans); Q17339; purified GLD-1 + fluorescein TGE RNA, fluorescence polarization; inhibition, % at 5.96 µM; 320,000 compounds, 0.44% hits; AID 2280;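 active = percent inhibition above a per-plate cutoff, the plate mean of test compounds plus 3 SD, cut at about 30% in these data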
Mcl1-Bid inh: Mcl-1/Bid interaction inhibition; inhibition, % at 21.7 µM; 220,000 compounds, 0.97% hits; AID 1021; TR-FRET Mcl-1/Bid-Dy647 peptide binding, 1536-well; Q07820;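 active = compounds that cut the binding signal by more than half at the single screening dose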;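 also: His-tagged Mcl-1 with europium anti-His antibody binding Bid BH3 peptide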
Bim-Mcl-1: human Bim-Mcl-1 interaction inhibition; Bead-based flow cytometry, Bim peptide-Mcl-1 binding; 190,000 compounds, 0.1% hits; inhibition, % at 10 µM; Q07820; in the data active = inhibition above about 40%
Bcl-xL primary: Bcl-xL (human) inhibition. GST-Bcl-xL / FITC-Bim BH3 peptide fluorescence polarization. 320,000 compounds, 0.7% hits. Q07817. AID 2129. inhibition, % at 10.9 µM;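 active = inhibition above the mean of all tested compounds plus 3 SD, cutoff set per campaign, cut at about 30% in these data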;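 also: inhibitors lower millipolarization by displacing the labeled peptide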
Bcl-xL conf: Bcl-xL (human) inhibition, MCL1 counter-screen confirmation; shares compounds with MCL1 BIM primary; GST-Bcl-xL / FITC-Bim BH3 peptide FP binding; inhibition, % at 10.9 µM; 1,700 compounds, 54% hits; AID 2166;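 active = inhibition above a cutoff equal to the mean inhibition of all tested compounds plus 3 SD, cut at about 30% in these data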
MCL1 BIM confirm: MCL1-BIM-BH3 interaction inhibition, confirmation | shares compounds with MCL1 BIM primary | GST-MCL1 / FITC-Bim-BH3 fluorescence polarization | inhibition, % at 10.9 µM | 1,700 compounds, 61% hits;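 active = inhibition above the average of all tested compounds plus 3 SD, cut at about 40% in these data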
Each line names hits and unclear results; the compound was inactive in the other large screens (follow-up assays come after a bar, where shown).

CSCC(C)N1CCC(Oc2cccc(C(=O)NCc3ccccn3)c2)CC1 (stereo not drawn)	MCL1 BIM primary 56, Bcl-xL primary 48 (no result: Mcl1-Noxa inh, Mcl1-Bid inh, Bim-Mcl-1) | Bcl-xL conf 56 | MCL1 BIM confirm 70
N#CC(C#N)=C1C=CC=CN1/C(=C\c1ccccc1)C(=O)c1cccs1	MCL1 BIM primary 42, Mcl1-Noxa inh 63 | Bcl-xL conf 37 | MCL1 BIM confirm 65
CN1C=CC2=C(C#N)C(N)C(C#N)(C#N)[C@H](c3ccccc3)[C@H]2C1 (stereo partly drawn)	MCL1 BIM primary 92, Bcl-xL primary 81 | Bcl-xL conf 31 | MCL1 BIM confirm inactive
CCOc1ccc(N2CSC3=C(C#N)C(c4ccco4)CC(=O)N3C2)cc1 (stereo not drawn)	MCL1 BIM primary 78 | Bcl-xL conf inactive | MCL1 BIM confirm 63
Cc1ccsc1C1C=C(c2cccc(Br)c2)Nc2ncnn21 (stereo not drawn)	MCL1 BIM primary 118, GLD-1 TGE inh 92, Bcl-xL primary 110 | Bcl-xL conf 71 | MCL1 BIM confirm 83
CCOc1ccc(S(=O)(=O)N2CCN(C(=O)CCC(=O)N3CCOCC3)CC2)cc1	none (no result: Mcl1-Noxa inh, Mcl1-Bid inh, Bim-Mcl-1)
COc1cc(C)c(CNc2cccc(C)c2)cc1C	none
O=C(NCN1CCN(c2ccccc2)CC1)c1cnccn1	MCL1 BIM primary 140 (no result: Mcl1-Noxa inh, Mcl1-Bid inh, Bim-Mcl-1) | Bcl-xL conf inactive | MCL1 BIM confirm inactive
O=C(Nc1c[nH]c(=O)[nH]c1=O)c1cc([N+](=O)[O-])cc([N+](=O)[O-])c1	none (no result: Mcl1-Noxa inh, Mcl1-Bid inh, Bim-Mcl-1)
CC1(C)CNc2cc(N)ccc2S1	MCL1 BIM primary 66 | Bcl-xL conf 32 | MCL1 BIM confirm 43
CC(=O)Oc1cccc(N2C(=O)c3cccc4c([N+](=O)[O-])ccc(c34)C2=O)c1	none (no result: Mcl1-Noxa inh, Mcl1-Bid inh, Bim-Mcl-1)
CC(=O)Nc1nc2n(n1)C(c1ccc(Cl)cc1)C=C(C)N2 (stereo not drawn)	none
Cc1cccc(N=C2NC(=O)/C(=C/c3cccn3C)S2)c1C	none (no result: Bim-Mcl-1)
CC(=O)Nc1ccc(N2C(=O)c3cccc4c(O)ccc(c34)C2=O)cc1	MCL1 BIM primary active, GLD-1 TGE inh active, Bcl-xL primary active (no result: Mcl1-Noxa inh, Mcl1-Bid inh, Bim-Mcl-1) | Bcl-xL conf active | MCL1 BIM confirm active
COc1ccccc1N1CCN(C(=O)CCCn2nc(C)c([N+](=O)[O-])c2C)CC1	none
O=S(=O)([N-]c1nc2ccccc2nc1-[n+]1ccc(-c2ccncc2)cc1)c1ccccc1	MCL1 BIM primary active, GLD-1 TGE inh 153, Bcl-xL primary 188 | Bcl-xL conf 150 | MCL1 BIM confirm 183
O=C(COC(=O)CCC(=O)c1ccc(F)cc1)Nc1ccc(Cl)cn1	none (no result: MCL1 BIM primary, Mcl1-Noxa inh, Mcl1-Bid inh, Bim-Mcl-1, Bcl-xL primary)
Cc1ccc(C(CC(=O)O)NC(=O)CN2C(=O)c3ccccc3C2=O)cc1 (stereo not drawn)	none (no result: Mcl1-Noxa inh, Mcl1-Bid inh, Bim-Mcl-1)
O=C1/C(=N\S(=O)(=O)c2cccs2)C([n+]2cccc(Cc3ccccc3)c2)=C([O-])c2ccccc21	MCL1 BIM primary active, GLD-1 TGE inh 179, Bcl-xL primary active (no result: Bim-Mcl-1) | Bcl-xL conf active | MCL1 BIM confirm active
CN(C)c1ccc(O)c2c1CC1CC3[C@@H](N(C)C)C(=O)C(C(N)=O)=C(O)[C@]3(O)C(=O)C1=C2O (stereo partly drawn)	MCL1 BIM primary 61 | Bcl-xL conf inactive | MCL1 BIM confirm 67
CC1(C)Cc2c(C#N)c(N3CCN(C(=O)c4ccco4)CC3)nc(-c3ccco3)c2CS1	MCL1 BIM primary 68, Mcl1-Noxa inh 53, Bcl-xL primary 35 | Bcl-xL conf inactive | MCL1 BIM confirm 49
Cc1csc(SCC(=O)NC(C)C2CC3CCC2C3)n1 (stereo not drawn)	none (no result: Mcl1-Noxa inh, Mcl1-Bid inh, Bim-Mcl-1)
Cc1ccc(C=Nc2cccnc2N)cc1	MCL1 BIM primary 70, GLD-1 TGE inh 80, Bcl-xL primary 60 | Bcl-xL conf inactive | MCL1 BIM confirm inactive
C[C@@H]1CN([C@@H](C)CO)C(=O)c2cc(NC(=O)CCN3CCOCC3)ccc2O[C@@H]1CN(C)C(=O)Nc1ccccc1	none (no result: MCL1 BIM primary, Mcl1-Noxa inh, Mcl1-Bid inh, Bim-Mcl-1, Bcl-xL primary)
O=C1CC(c2ccc3ccccc3c2)NN1 (stereo not drawn)	MCL1 BIM primary 42 (no result: Mcl1-Noxa inh, Mcl1-Bid inh, Bim-Mcl-1) | Bcl-xL conf inactive | MCL1 BIM confirm inactive
Cc1cc(NC(=O)CNCC(c2ccccc2)N(C)C)c([N+](=O)[O-])cc1C (stereo not drawn)	none (no result: Mcl1-Noxa inh, Mcl1-Bid inh, Bim-Mcl-1)
CN(C(=O)COn1nnc2ccc(Cl)cc21)C1CCS(=O)(=O)C1 (stereo not drawn)	none (no result: MCL1 BIM primary, Mcl1-Noxa inh, Mcl1-Bid inh, Bim-Mcl-1, Bcl-xL primary)
COc1cccc(CNC(=O)COC(=O)CCc2cc(OC)c(OC)c(OC)c2)c1	none (no result: Mcl1-Noxa inh, Mcl1-Bid inh, Bim-Mcl-1)

Source: PubChem
